Laboratory results as given in PubChem BioAssay (EPA / NIEHS).
Activity calls are given as the source filed them. The calls were made as follows: active = hit-call score of the fitted dose curve at least 0.9, where 1 is the maximum; inactive = score below 0.9.

Legend:
[1] = CCTE_Mundy_HCI_Cortical_Synap_Neur_Matur_NeuriteSpotCountPerNeuriteLength: CCTE's Synaptogenesis and Neurite Maturation Assay in rat cortical cells for Neurite Spot Count per Neurite Length, Mundy Lab (AID 2284210)
Procedure, shortened: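 Rat primary cortical cultures, AraC added at DIV 5 to suppress glia; chemical exposure from DIV 7 to DIV 12. Fixed cells stained for MAP2 and synaptophysin plus Hoechst; synaptophysin puncta per neurite length quantified by high-content imaging, relative to DMSO.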

[2] = CCTE_Mundy_HCI_Cortical_NOG_NeuriteLength: CCTE's Neurite Outgrowth Assay in rat cortical cells for Neurite Length, Mundy Lab (AID 2284213)
Procedure, shortened: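 Neurite length was read by high-content imaging of βIII-tubulin-labelled neurites in rat primary cortical cultures. Activity was fitted relative to DMSO.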

[3] = CCTE_Mundy_HCI_Cortical_Synap_Neur_Matur_NeuriteLength: CCTE's Synaptogenesis and Neurite Maturation Assay in rat cortical cells for Neurite Length, Mundy Lab (AID 2284214)
Procedure, shortened: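 Rat primary cortical cells were plated, treated with AraC at DIV 5 to arrest glial growth, then chemical-dosed with media change at DIV 7 through DIV 12. Fixed cells stained for MAP2, synaptophysin and Hoechst; neurite length quantified by high-content imaging.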

[4] = CCTE_Mundy_HCI_Cortical_Synap_Neur_Matur_NeuriteSpotCountPerNeuron: CCTE's Synaptogenesis and Neurite Maturation Assay in rat cortical cells for Neurite Spot Count per Neuron Count, Mundy Lab (AID 2284215)
Procedure, shortened: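 Rat primary cortical cultures given AraC at DIV 5, dosed from DIV 7 to DIV 12 with media change. Fixed, stained for MAP2, synaptophysin and Hoechst; neurite-associated synaptophysin puncta per neuron quantified by high-content imaging versus DMSO.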

[5] = TAMU_PeakParms_SingleDonor1434_Chronotropy: Texas A&M University (TAMU) 1.5-hr Human Induced Pluripotent Stem Cell (iPSC)-derived Cardiomyocytes Calcium (Ca+2) Flux Assay for Cardiotoxicity: Chronotropy (changes in peak frequency) (AID 2284217); settings: actives raise or lower the signal
Procedure, shortened: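 Beat frequency of single-donor iPSC cardiomyocytes was recorded through a calcium-sensitive dye 1.5 hours after exposure to four concentrations up to 100 uM. An EC05 point of departure was derived.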

[6] = CCTE_Mundy_HCI_Cortical_Synap_Neur_Matur_SynapseCount: CCTE's Synaptogenesis and Neurite Maturation Assay in rat cortical cells for Synapse Count, Mundy Lab (AID 2284218)
Procedure, shortened: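 Rat primary cortical cells in 96-well plates received AraC at DIV 5 and were dosed with chemicals at DIV 7 with media change, through DIV 12 (288.33 h). Synapses per neuron counted by high-content imaging of MAP2/synaptophysin/Hoechst staining, versus DMSO baseline.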

[7] = IUF_NPC1a_proliferation_area_72hr: Leibniz Research Institute for Environmental Medicine (IUF) 72-hour Neural Progenitor Cell Proliferation Area Assay (NPC1a) (AID 2284208)
Procedure, shortened: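 Single 0.25–0.35 mm human fetal neural progenitor spheres in proliferation medium with EGF and FGF, exposed 72 h from plating without renewal at 37C, pH 7.2-7.6. Sphere area growth measured by automated phase-contrast imaging, relative to DMSO.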

[8] = IUF_NPC1_viability_72hr: Viability Assessment at 72 hours in the Leibniz Research Institute for Environmental Medicine (IUF) Neural Progenitor Cell Proliferation Assay (NPC1) (AID 2284209)
Procedure, shortened: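 Human fetal-cortex neural progenitor spheres (0.25–0.35 mm, one per well) grown in EGF/FGF proliferation medium at 37C, pH 7.2-7.6, exposed 72 h without renewal; viability read as alamar blue resazurin-to-resorufin fluorescence relative to DMSO.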

[9] = CCTE_Mundy_HCI_Cortical_Synap_Neur_Matur_BPCount: CCTE's Synaptogenesis and Neurite Maturation Assay in rat cortical cells for Branch Point Count, Mundy Lab (AID 2284211)
Experimental: CCTE_Mundy_HCI_Cortical_Synap&Neurite_Matur is a multiplexed, cell-based-readout assay that uses rat primary cortical cells with measurements taken at 288.33 hours after chemical dosing in a microplate: 96-well plate.CCTE_Mundy_HCI_Cortical_Synap_Neur_Matur_BPCount is one of eight components of the CCTE_Mundy_HCI_Cortical_Synap&Neurite_Matur assay. It measures synaptogenesis and neurite maturation related to number of branch points using High Content Imaging of fluorescently labelled markers.[…] Using a type of morphology reporter, loss -of-signal activity can be used to understand developmental effects.
Cells are plated onto 96 well plates and allowed 2 hr for attachment to the substrate. At days in vitro (DIV) 5, Cytosine Arabinoside (AraC) is added to arrest glial cell growth. Chemicals are dosed and a media change is performed at DIV 7 of differentiation and is continued through DIV 12 when the experiment is terminated. Cells are fixed with […] and Hoechst Dye. Cells are stained using Millipore Mouse anti-MAP2MAB3418 (1:800) and Millipore Rabbit anti-Synaptophysinsc-1750 (1:250) primary antibodies and Alexa Fluor-488 goat anti-mouse and AlexaFluor-546 goat anti-rabbit secondary antibodies to label neuronal cell nuclei, synapses and neurites. A Cellomics ArrayScan VTi HCS Reader is used for automated image acquisition and analysis of neurite outgrowth.

[10] = CCTE_Mundy_HCI_Cortical_NOG_NeuriteCount: CCTE's Neurite Outgrowth Assay in rat cortical cells for Neurite Count, Mundy Lab (AID 2284212);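 also: cells fixed about two days after chemical exposure began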
Procedure, shortened: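 Neurite number per cell from high-content imaging of betaIII-tubulin immunostaining, with Hoechst nuclear counterstain.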

Measured: AC50

O=c1[nH]cc(F)c(=O)[nH]1
inactive: [1] | [2] | [3] | [4] | [5] | [6]

CC(=O)Oc1ccccc1C(=O)O
inactive: [7] | [8] | [1] | [9] | [10] | [2] | [3] | [4] | [5] | [6]

CCOc1ccc2c(c1)C(C)=CC(C)(C)N2
inactive: [5]

COC(=O)c1ccc(O)cc1
active: [5] 50 µM

O=C(O)CCCCC(=O)O
inactive: [5]

C[Si]1(C)O[Si](C)(C)O[Si](C)(C)O[Si](C)(C)O1
inactive: [7] | [8] | [1] | [9] | [10] | [2] | [3] | [4] | [6]

CCCc1cc(=O)[nH]c(=S)[nH]1
inactive: [1] | [2] | [3] | [4] | [5] | [6]

OC[C@@H](O)[C@@H](O)[C@H](O)[C@H](O)CO
inactive: [7] | [8] | [1] | [9] | [10] | [2] | [3] | [4]
active: [6] 0.0648 µM
